From PubChem BioAssay AID1259418 (Broad Institute, 2018) come the findings set out here.

Among all 3,400 compounds or so, about 840 (25%) were called active. Roughly 11% stayed inconclusive and do not appear here. The list is a sample of the results. Measured potencies and affinities stand elsewhere. Unmarked numbers belong to inactive results.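 The calls were made as follows: active = fitted half-maximal concentration of signal decrease at or below twice the sample's top tested concentration; inconclusive = flat curve between -70 and -30 percent, or poor fit; inactive = flat within 30 percent, signal rise, or potency above limit.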

This assay is described as follows: T. gondii growth inhibition with IFN-gamma, dose response, cell-based, ME49Luc, HeLa, luciferase, 72 h (AID 1259418). Particulars: T. gondii ME49Luc in IFN-y HeLa, hits give low values, -100% = high-dose IFN-γ control wells; at 19.5 µM unless noted.
On to `Cc1ccc(CNC(=O)Cn2c(=O)c(S(=O)(=O)c3ccccc3)cc3ccccc32)cc1`, for which the max activity was 11% [at 0.16 µM]. Consider `Cc1ccc2[nH]c(C(=O)N3CCN(c4ccccn4)CC3)c(NC(=O)c3ccc(Cl)cc3)c2c1`, for which the max activity was 30.8% [at 10 µM]. `COCC(=O)Nc1ccc(-c2nc(-c3ccc(C)cc3C)co2)cc1`: the max activity is 13.9% [at 0.16 µM].

`O=C(c1ccccc1F)N1CCC2(CC1)Nc1cc(F)ccc1-n1cccc12`: the max activity was -7.85% [at 2.6 µM]. On to `CCCCC(=O)Nc1ccc(-c2nc(-c3ccccc3)co2)cc1`, for which the max activity was 9.5% [at 10 µM].

Regarding `COCCCN1CCc2nc(SCc3nc(-c4ccc(OC)cc4)oc3C)[nH]c(=O)c2C1`, the max activity was 25.5% [at 0.16 µM].

As for `Cc1nc(CCNC(=O)C2CCN(S(=O)(=O)c3ccc(F)c(Cl)c3)CC2)cs1`, the max activity was 8.69% [at 5 µM]. Take `Cc1ccc(-c2coc(-c3ccc(NC(=O)Nc4cccc(Cl)c4)cc3)n2)cc1`: the max activity was 13.6% [at 2.6 µM]. The value for `COc1ccc(-c2cc(C(=O)Nc3ccc4c(c3)CCC(=O)N4)c3ccccc3n2)cc1` was 13.4% [at 5 µM]; that for `Cc1oc(-c2ccccc2)nc1Cn1nnc(-c2nc(-c3cccc(Cl)c3)no2)c1C` was -9.25% [at 5 µM]; that for `COc1ccc2[nH]cc(CCNC(=O)c3sc4ncnc(N(C)C5CCCCC5)c4c3C)c2c1` was 9.31% [at 5 µM]. Then `Cc1ccc(-c2coc(-c3ccc(NC(=O)Nc4ccc(F)cc4F)cc3)n2)c(C)c1`, with 9.31% [at 0.68 µM]; and `COc1ccc(Cl)cc1NC(=O)Nc1ccc(-c2nc(-c3ccccc3)co2)cc1`, with -16.1% [at 0.68 µM]; and `COc1ccccc1CNC(=O)CCC1N=C2c3ccccc3N=C(SCc3ccccc3Cl)N2C1=O` (stereo not drawn), with -11% [at 0.35 µM]. Then `O=C(CCC1N=C2c3ccccc3N=C(SCc3ccccc3Cl)N2C1=O)NCc1cccs1` (stereo not drawn), with 20.4% [at 5 µM].

For `COc1ccccc1CNC(=O)CC1N=C2c3ccccc3N=C(SCc3cc(=O)n4ccccc4n3)N2C1=O` (stereo not drawn), the max activity is 17.5% [at 0.16 µM]. The value for `O=C(CCC1N=C2c3ccccc3N=C(SCc3ccccc3F)N2C1=O)NCc1ccco1` (stereo not drawn) was 61.5% [at 10 µM]; that for `COc1ccc(CNC(=O)CC2N=C3c4ccccc4N=C(SCc4cc(=O)n5cc(Cl)ccc5n4)N3C2=O)cc1` (stereo not drawn) was -22.2%; that for `COc1ccccc1CNC(=O)CC1N=C2c3ccccc3N=C(SCc3ccc(Cl)cc3)N2C1=O` (stereo not drawn) was 28% [at 5 µM]. The value for `COc1ccccc1CNC(=O)CCC1N=C2c3ccccc3N=C(SCc3ccccc3F)N2C1=O` (stereo not drawn) was 8.88%; that for `COc1ccc(CNC(=O)CC2N=C3c4ccccc4N=C(SCc4ccccc4Cl)N3C2=O)cc1` (stereo not drawn) was 18.1% [at 0.68 µM]. The value for `COc1ccc(CNC(=O)CCC2N=C3c4ccccc4N=C(SCc4ccccc4Cl)N3C2=O)cc1` (stereo not drawn) was -10.1% [at 0.16 µM]; that for `Cc1nc(OCC(=O)Nc2cc(Cl)ccc2C)c2ccccc2n1` was 25.9% [at 0.16 µM]. As to `CCOC(=O)C1CCCN(c2nc(-c3ccc(OC)cc3)nc3ccccc23)C1` (stereo not drawn), the max activity is -19.8% [at 0.16 µM]. The value for `O=C(CC1N=C2c3ccccc3N=C(SCc3ccccc3F)N2C1=O)NCc1ccccc1` (stereo not drawn) was 8.54% [at 0.16 µM]; that for `O=C(CC1N=C2c3ccccc3N=C(SCc3ccccc3F)N2C1=O)NCc1ccc(F)cc1` (stereo not drawn) was 15.6% [at 0.68 µM].

Consider `CCOC(=O)CSC1=Nc2ccccc2C2=NC(CC(=O)NCc3cccs3)C(=O)N12` (stereo not drawn), for which the max activity was 29.5%. For `N#CCSC1=Nc2ccccc2C2=NC(CCC(=O)NCc3cccs3)C(=O)N12` (stereo not drawn), the max activity was 19.3% [at 1.35 µM]. `Cc1ccc(-c2coc(-c3ccc(NC(=O)NCCc4ccccc4)cc3)n2)cc1`: the max activity was 19.3% [at 2.6 µM].

For the compound `COc1ccc(-c2nc(Nc3ccccc3F)c3ccccc3n2)cc1`, the max activity was 11.7%.

Take `COc1ccc(-c2nc(Nc3cc(OC)cc(OC)c3)c3ccccc3n2)cc1`: the max activity was 19% [at 5 µM]. Regarding `Clc1ccc(-c2nc(NC3CCCCC3)c3ccccc3n2)cc1`, the max activity was 16.4%. As for `Clc1ccc(-c2nc(NC3CCCCCC3)c3ccccc3n2)cc1`, the max activity was 14.3% [at 10 µM]. On to `COc1ccc(-c2nc(NC3CCCCCC3)c3ccccc3n2)cc1`, for which the max activity was 19.2% [at 0.16 µM]. Then `COc1ccc(-c2nc(NC3CCCCC3)c3ccccc3n2)cc1`, with -27.2% [at 5 µM]. Then `COc1ccc(-c2nc(Nc3ccc(Cl)cc3C)c3ccccc3n2)cc1`, with -19.8% [at 10 µM]; and `Cc1cnc(N2CC[C@H]3CN(CC(=O)N(C)C)S(=O)(=O)[C@@H]3CC2)nc1`, with 21.5%; and `O=C(CCc1ccc2nc(-c3ccccc3)[nH]c2c1)N1CCC(N2CCCCC2)CC1`, with 57.7%. For `c1ccc(-n2ncc3c(NC4CCCCCCCCCCC4)ncnc32)cc1`, the max activity was 53.5% [at 10 µM]. For `Cc1nc(-c2ccc(F)cc2)sc1-c1ccc(SCCN2CCCCC2)nn1`, the max activity was 10.2% [at 0.16 µM]. For the compound `Cc1ccc(Cn2c(=O)c3nn(C)cc3n3c(=O)n(Cc4nc(-c5cccc(C)c5)oc4C)nc23)cc1`, the max activity was 8.72% [at 10 µM]. The value for `COc1ccc(-c2nc(N3CCN(c4cc(C)ccc4C)CC3)c3ccccc3n2)cc1` was 11.7% [at 0.68 µM]. Then `O=C(CC1N=C2c3ccccc3N=C(SCc3ccccc3Cl)N2C1=O)NC1CCCCC1` (stereo not drawn), with 14%; and `O=C(CC1N=C2c3ccccc3N=C(SCc3cccc(Cl)c3)N2C1=O)NC1CCCCC1` (stereo not drawn), with -15.8% [at 0.16 µM]; and `Cc1ccc(CSC2=Nc3ccccc3C3=NC(CC(=O)NC4CCCCC4)C(=O)N23)cc1` (stereo not drawn), with 39.6%.

Take `O=C(CCC1N=C2c3ccccc3N=C(SCc3ccccc3F)N2C1=O)NC1CCCCC1` (stereo not drawn): the max activity was 96.1%. `Cc1cccc(C(=O)N2CCC3(CC2)Nc2ccc(Cl)cc2-n2cccc23)c1`: the max activity is 5.23%. The value for `COc1ccc(OC)c(NC(=O)Nc2ccc(-c3nc(-c4ccccc4)co3)cc2)c1` was 13.4% [at 0.68 µM]. Take `COc1ccc(-c2nc(Nc3cccc(C(F)(F)F)c3)c3ccccc3n2)cc1`: the max activity was -7.84% [at 5 µM]. Then `N#C[C@@H]1[C@@H](c2ccc(-c3cccnc3)cc2)[C@H](CO)N1C(=O)Nc1ccc(F)cc1`, with 48.3% [at 10 µM]; and `CCOc1cccc(-c2noc(-c3nnn(Cc4nc(-c5ccc(C)cc5)oc4C)c3C)n2)c1`, with -11.7% [at 0.68 µM]; and `CN1C(=O)CCc2cc(NC(=O)c3cnccn3)ccc21`, with 158% [at 10 µM]. The value for `COc1ccc(-c2nc(Nc3cc(Cl)ccc3OC)c3ccccc3n2)cc1` was 12.5% [at 0.68 µM]; that for `Cc1ccc2c(c1)cc(S(=O)(=O)c1ccccc1)c(=O)n2CC(=O)NCC1CCCO1` (stereo not drawn) was -10.7% [at 10 µM].

Turning to `CCOc1ccccc1NC(=O)N1CCN(Cc2nc(-c3ccc(C)cc3)oc2C)CC1`, the max activity was -15.8%. The value for `COc1ccc(OC)c(CNc2nc(-c3ccc(Cl)cc3)nc3ccccc23)c1` was 14.3%; that for `N#C[C@H]1[C@@H](c2ccc(-c3cccc(F)c3)cc2)[C@@H](CO)N1C(=O)NC1CCCC1` was 14.8% [at 2.6 µM]. For `N#C[C@@H]1[C@@H](c2ccc(-c3cccc(F)c3)cc2)[C@H](CO)N1C(=O)NC1CCCC1`, the max activity is 20.3% [at 10 µM]. As to `Cc1nc(-c2ccc(F)cc2)sc1-c1ccc(SCc2ccccc2)nn1`, the max activity is 20.5% [at 10 µM]. As for `COc1ccc(-c2nc(N3CCN(c4cc(Cl)ccc4C)CC3)c3ccccc3n2)cc1`, the max activity was 23.2% [at 1.35 µM].

With `Cc1ccccc1-c1nc(CN2CCN(C(=O)NC3CCCCC3)CC2)c(C)o1`, the max activity was -12% [at 0.35 µM]. The value for `Cc1cccc(-c2nc(Cn3nnc(-c4nc(-c5ccc(C(F)(F)F)cc5)no4)c3C)c(C)o2)c1` was -7.24% [at 0.16 µM]; that for `Cc1ccc(C)c(N2CCN(c3nc(-c4ccc(Cl)cc4)nc4ccccc34)CC2)c1` was 16.9%; that for `CC(C)Cc1ccc(S(=O)(=O)N2CCC3(CC2)NCCN=C3NCc2ccc3c(c2)OCO3)cc1` was 12.4% [at 10 µM]. Turning to `Cc1ccc(S(=O)(=O)N2CCC3(CC2)NCCN=C3NCc2ccc3c(c2)OCO3)c(C)c1`, the max activity was -18.3%. Regarding `O=S(=O)(c1ccc2c(c1)CCCC2)N1CCC2(CC1)NCCN=C2NCc1ccc2c(c1)OCO2`, the max activity is 10.2%. Then `COc1ccccc1NC(=O)COc1nc(C)nc2ccccc12`, with 14.7%; and `COc1ccc(S(=O)(=O)N2CCC[C@@H]2C(=O)NCCc2csc(C)n2)cc1OC`, with 10.7% [at 10 µM]. Turning to `O=C(Cc1ccccc1)N1CCC2(CC1)CC(N1CCCC1)CO2` (stereo not drawn), the max activity was 17.6% [at 2.6 µM]. Regarding `CC(C)CCNC(=O)Cn1c(=O)c(S(=O)(=O)c2ccccc2)cc2ccccc21`, the max activity was -14% [at 0.16 µM]. `COCC(=O)Nc1ccc2c(c1)CCC(=O)N2C`: the max activity was 6.56% [at 0.16 µM].

Regarding `CCN1C(=O)CCc2cc(NC(=O)Cc3ccc(Cl)cc3)ccc21`, the max activity was 8.3% [at 2.6 µM]. The value for `COc1ccc(CC(=O)Nc2ccc3c(c2)CCC(=O)N3C)cc1Cl` was 7.75% [at 10 µM].

Take `CN1C(=O)CCc2cc(NC(=O)Cc3c(F)cccc3Cl)ccc21`: the max activity is -7.19% [at 5 µM]. Then `CCN1C(=O)CCc2cc(NC(=O)Cc3ccc(OC)cc3)ccc21`, with 7.03% [at 2.6 µM]; and `CN1C(=O)CCc2cc(NC(=O)C3CC3)ccc21`, with -5.59% [at 0.16 µM]. Take `COc1cccc(CCC(=O)Nc2ccc3c(c2)CCC(=O)N3C)c1`: the max activity was 3.19%.

Turning to `CN1C(=O)CCc2cc(NC(=O)c3cccc(C(F)(F)F)c3)ccc21`, the max activity is 6.55% [at 0.68 µM].
